Results as given in PubChem BioAssay (NCI).
Compounds without any hit were thinned out: in the full panel of roughly 83,000, 20% have a hit.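 The test compound was applied at a single concentration to cells in 96-well plates for 48 hours, and percent growth was recorded.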 Calls of active or inactive are those of the source. Rule for the calls: active = growth percent below 10; inactive = the rest.

Assays:
Assay in all cases: NCI-60 one-dose screen, 48 h (100 = growth as untreated, 0 = no growth, -100 = all killed)
Details in all cases: 10 µM unless noted
SK-MEL-2 melanoma = tested on: SK-MEL-2 melanoma
EKVX NSCLC = tested on: EKVX NSCLC
SN12C renal = tested on: SN12C renal
UO-31 renal = tested on: UO-31 renal
TK-10 renal = tested on: TK-10 renal
ACHN renal = tested on: ACHN renal
CAKI-1 renal = tested on: CAKI-1 renal
CCRF-CEM leukemia = tested on: CCRF-CEM leukemia
MOLT-4 leukemia = tested on: MOLT-4 leukemia
SR leukemia = tested on: SR leukemia
RPMI-8226 leukemia = tested on: RPMI-8226 leukemia
OVCAR-8 ovarian = tested on: OVCAR-8 ovarian
OVCAR-5 ovarian = tested on: OVCAR-5 ovarian
OVCAR-4 ovarian = tested on: OVCAR-4 ovarian
SK-OV-3 ovarian = tested on: SK-OV-3 ovarian
IGROV1 ovarian = tested on: IGROV1 ovarian
OVCAR-3 ovarian = tested on: OVCAR-3 ovarian
HS 578T breast = tested on: HS 578T breast
NCI/ADR-RES ovarian = tested on: NCI/ADR-RES ovarian
A498 renal = tested on: A498 renal

Measured: growth

O=C1OCC2=C1C(c1cccc(F)c1)c1cc3c(cc1N2CCO)CCC3 (stereo not given)
active: CCRF-CEM leukemia 5.27% | OVCAR-3 ovarian -24.9%
inactive: SK-MEL-2 melanoma 27% | EKVX NSCLC 40.9% | SN12C renal 26.7% | UO-31 renal 37.8% | TK-10 renal 57.5% | ACHN renal 22.8% | CAKI-1 renal 32.5% | MOLT-4 leukemia 11.4% | SR leukemia 12.3% | RPMI-8226 leukemia 23.3% | OVCAR-8 ovarian 13.5% | OVCAR-5 ovarian 36.2% | OVCAR-4 ovarian 48.8% | SK-OV-3 ovarian 32.8% | IGROV1 ovarian 23.5% | HS 578T breast 41.2% | NCI/ADR-RES ovarian 13.3%

Cc1ccc(S(=O)(=O)c2nc(-c3ccccc3)oc2S(C)=O)cc1 (stereo not given)
inactive: SK-MEL-2 melanoma 50.3% | EKVX NSCLC 55.6% | SN12C renal 40.2% | OVCAR-5 ovarian 45% | OVCAR-4 ovarian 37.3% | SK-OV-3 ovarian 83.6% | HS 578T breast 78.9% | NCI/ADR-RES ovarian 70.1%
active: UO-31 renal -80.5% | TK-10 renal -94.8% | ACHN renal -99.2% | CAKI-1 renal -98.4% | CCRF-CEM leukemia -41% | SR leukemia -26.8% | RPMI-8226 leukemia -51.3% | OVCAR-8 ovarian 2.01% | IGROV1 ovarian -50.6% | OVCAR-3 ovarian -89.3%

CCN(CC)CCCC(Nc1c2ccc(Cl)cc2nc2ccc(OC)cc12)c1ccncc1 (stereo not given)
active: SR leukemia -6.47%
inactive: SK-MEL-2 melanoma 108% | EKVX NSCLC 87% | SN12C renal 63.5% | UO-31 renal 54.3% | TK-10 renal 81.8% | ACHN renal 57% | CAKI-1 renal 90.2% | CCRF-CEM leukemia 59.8% | MOLT-4 leukemia 18.3% | RPMI-8226 leukemia 74.3% | OVCAR-8 ovarian 58.4% | OVCAR-5 ovarian 96.6% | OVCAR-4 ovarian 68.5% | SK-OV-3 ovarian 97.6% | IGROV1 ovarian 75.7% | OVCAR-3 ovarian 95.6% | HS 578T breast 97.5% | NCI/ADR-RES ovarian 81.4%

CC(=O)c1ccc(Nc2nccc(-c3ccc(Cl)cc3)n2)cc1
inactive: SK-MEL-2 melanoma 98.1% | EKVX NSCLC 99.2% | SN12C renal 100% | UO-31 renal 93.1% | TK-10 renal 85.5% | ACHN renal 92.3% | CAKI-1 renal 92.6% | CCRF-CEM leukemia 84.4% | MOLT-4 leukemia 83.8% | SR leukemia 58.3% | OVCAR-8 ovarian 91.7% | OVCAR-5 ovarian 91.6% | OVCAR-4 ovarian 105% | SK-OV-3 ovarian 108% | IGROV1 ovarian 103% | OVCAR-3 ovarian 109% | HS 578T breast 95% | NCI/ADR-RES ovarian 96.1%

COC(=O)c1c(C(=O)OC)c2ccc3c4ncccc4ccc3n2c1C(=O)c1ccc(C)cc1
inactive: SK-MEL-2 melanoma 83.2% | EKVX NSCLC 83.2% | SN12C renal 100% | UO-31 renal 74.3% | TK-10 renal 93.4% | ACHN renal 77.1% | CAKI-1 renal 83.9% | CCRF-CEM leukemia 71.2% | MOLT-4 leukemia 73.3% | SR leukemia 75.8% | RPMI-8226 leukemia 84.1% | OVCAR-8 ovarian 82.7% | OVCAR-5 ovarian 87.1% | OVCAR-4 ovarian 90.9% | SK-OV-3 ovarian 87.8% | IGROV1 ovarian 94.4% | OVCAR-3 ovarian 102% | HS 578T breast 96.3% | NCI/ADR-RES ovarian 92.7%

NC(=N\N=C/c1ccc(Cl)cc1Cl)/C(N)=N\N=C/c1ccc(Cl)cc1Cl
active: CCRF-CEM leukemia 3.15% | OVCAR-4 ovarian -34% | SK-OV-3 ovarian 9.34%
inactive: SK-MEL-2 melanoma 63.7% | EKVX NSCLC 77.3% | SN12C renal 67.7% | UO-31 renal 49.8% | TK-10 renal 29.7% | ACHN renal 17.4% | CAKI-1 renal 69.9% | MOLT-4 leukemia 96.6% | SR leukemia 51.1% | RPMI-8226 leukemia 62.2% | OVCAR-8 ovarian 76.6% | OVCAR-5 ovarian 71.6% | IGROV1 ovarian 15.8% | OVCAR-3 ovarian 21.5% | HS 578T breast 33.2% | NCI/ADR-RES ovarian 82.3%

Cc1[nH]c(C(=O)Nc2ccccc2OC2CCNC2)c(Cl)c1Cl (stereo not given)
inactive: SK-MEL-2 melanoma 96.5% | EKVX NSCLC 70.3% | SN12C renal 78.2% | UO-31 renal 45.5% | TK-10 renal 122% | ACHN renal 42.8% | CAKI-1 renal 76% | CCRF-CEM leukemia 59.3% | MOLT-4 leukemia 87.8% | RPMI-8226 leukemia 79% | OVCAR-8 ovarian 94% | OVCAR-5 ovarian 95.5% | OVCAR-4 ovarian 79.1% | SK-OV-3 ovarian 99.3% | IGROV1 ovarian 66.5% | OVCAR-3 ovarian 84.5% | HS 578T breast 93.2% | NCI/ADR-RES ovarian 86.7%
active: SR leukemia 0.45%

COc1ccc(S(=O)(=O)NC2c3ccccc3CC2O)cc1OC (stereo not given)
inactive: SK-MEL-2 melanoma 104% | EKVX NSCLC 103% | SN12C renal 96.1% | UO-31 renal 78.8% | TK-10 renal 112% | ACHN renal 105% | CAKI-1 renal 102% | CCRF-CEM leukemia 101% | SR leukemia 100% | RPMI-8226 leukemia 104% | OVCAR-8 ovarian 107% | OVCAR-5 ovarian 104% | OVCAR-4 ovarian 117% | SK-OV-3 ovarian 115% | IGROV1 ovarian 106% | OVCAR-3 ovarian 112% | HS 578T breast 98.8% | NCI/ADR-RES ovarian 105%

C#CCOc1cccc(-c2ncnc3cc(NC(=O)CCl)ccc23)c1
active: SK-MEL-2 melanoma -4.29% | SN12C renal -65.8% | UO-31 renal -93.7% | CAKI-1 renal -94.4% | CCRF-CEM leukemia -15.6% | MOLT-4 leukemia -6.64% | SR leukemia -11.5% | RPMI-8226 leukemia -38.1% | OVCAR-8 ovarian -5.91% | OVCAR-5 ovarian -47.3% | OVCAR-4 ovarian -25.6% | IGROV1 ovarian -54.2% | OVCAR-3 ovarian -78.2% | NCI/ADR-RES ovarian 1.21%
inactive: EKVX NSCLC 11% | TK-10 renal 11.8% | A498 renal 59.4% | HS 578T breast 17%

C=CN(C(=O)N1CCN(c2cc3c(cc2F)c(=O)c(C(=O)O)cn3C2CC2)CC1)c1nc(-c2ccc(C)cc2)cs1
active: SN12C renal 8.99% | A498 renal -4.05% | CCRF-CEM leukemia 4.64% | RPMI-8226 leukemia 7.02% | SK-OV-3 ovarian -5.97% | OVCAR-3 ovarian 5.61%
inactive: SK-MEL-2 melanoma 35.2% | EKVX NSCLC 24.2% | UO-31 renal 13.4% | TK-10 renal 42.3% | CAKI-1 renal 20.9% | MOLT-4 leukemia 13.9% | SR leukemia 13.7% | OVCAR-8 ovarian 14.1% | OVCAR-5 ovarian 38.5% | OVCAR-4 ovarian 23.3% | IGROV1 ovarian 22.4% | HS 578T breast 13.8% | NCI/ADR-RES ovarian 44.9%

CCOC(=O)CC1CSC(N/N=C(/C)c2cccc(C(F)(F)F)c2)=N1 (stereo not given)
inactive: SK-MEL-2 melanoma 123% | EKVX NSCLC 89.3% | SN12C renal 103% | UO-31 renal 80.2% | TK-10 renal 95.8% | CAKI-1 renal 91.6% | A498 renal 97.4% | CCRF-CEM leukemia 104% | MOLT-4 leukemia 95.8% | SR leukemia 99.6% | RPMI-8226 leukemia 111% | OVCAR-8 ovarian 102% | OVCAR-5 ovarian 105% | OVCAR-4 ovarian 94.1% | SK-OV-3 ovarian 96.1% | IGROV1 ovarian 94.5% | OVCAR-3 ovarian 105% | HS 578T breast 101% | NCI/ADR-RES ovarian 101%
